Reference: PubChem BioAssay (Tox21)
Records with an inconclusive call do not appear. Entries that show only a call come without a potency. Values without a mark were called inactive. Activity calls are given as the source filed them. The call rests on the fitted dose curve; in most records, active means well fitted cell-killing curve with a large enough effect in the repeat runs; inconclusive means weak or mixed curves, or effect the other way; inactive means flat fitted curve, though single readings scatter.

What was measured:
[1] = cAMP Responsive Elements (CRE) small molecule antagonists, cell-based qHTS assay: qHTS cell viability counter screen (AID 2060913); further: nearly all actives have a fitted effect of over 40% in size
Procedure, shortened: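 CRE-bla HEK293T cells (2,000/well, 18 h) given compound plus NKH477 0.25 uM final for 3 h at 37C; viability counter-screen by CellTiter-Glo luminescence in same wells after 30 min.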

[2] = cAMP Responsive Elements (CRE) small molecule agonists, cell-based qHTS assay: qHTS cell viability counter screen (AID 2060914); further: potency means the concentration at half of the fitted maximal effect;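 further: viability read after 3 h of compound exposure; nearly all actives have a fitted effect of over 50% in size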
Procedure, shortened: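 CRE-bla HEK 293T cells, plated 18 h at 37 °C, were exposed to compounds for 3 h at 37 °C/5% CO2. Viability was then measured in the same wells by CellTiter-Glo luminescence after 30 min at room temperature.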

SMILES | Potency [1] | Potency [2] | viability change, negative = cytotoxic [1] | activity change, negative = cytotoxicity [2]
CCCCOC(=O)c1ccc(O)cc1 | inactive | inactive | – | –
CN1[C@@H]2CC(OC(=O)[C@H](CO)c3ccccc3)C[C@H]1[C@@H]1O[C@@H]12 (some centres not stated) | inactive | inactive | – | –
C=CC(=O)OCCCCCCCCCC | inactive | inactive | – | –
[Cl][Pt-2]([Cl])([Cl])[Cl] | inactive | inactive | – | –
CCCCCCC(O)CCCCCCCCCCC(=O)OC (configuration not stated) | inactive | inactive | – | –
Cc1ccc(C(=O)C(=O)O)cc1C | inactive | inactive | – | –
CC(C)C(=O)c1c(C(C)C)nn2ccccc12 | inactive | inactive | – | –
CC(=O)Oc1cc(C(C)C)c(OCCN(C)C)cc1C | inactive | inactive | – | –
C=CC(C)(CCC=C(C)C)OC(=O)C(C)C (configuration not stated) | inactive | inactive | – | –
Cc1nc2ccccn2c(=O)c1CCN1CCC(C(=O)c2ccc(F)cc2)CC1 | inactive | inactive | – | –
C=CC(C)C#N (configuration not stated) | inactive | inactive | – | –
Oc1cccc2[nH]ccc12 | inactive | inactive | – | –
COCN(COC)c1nc(N(COC)COC)nc(N(COC)COC)n1 | inactive | inactive | – | –
Cc1occc(=O)c1O | inactive | inactive | – | –
O=C(O)CCCCC1CCSS1 (configuration not stated) | inactive | inactive | – | –
CC(C)(C)C(=O)OCOC(=O)[C@@H]1N2C(=O)[C@@H](NC(=O)[C@H](N)c3ccccc3)[C@H]2SC1(C)C | inactive | inactive | – | –
CC[C@H](C)[C@@H](C(=O)O)n1sc2ccccc2c1=O | inactive | inactive | – | –
O=[N+]([O-])c1c(Cl)cc(Cl)cc1Cl | inactive | inactive | – | –
CCCN(CCC)c1c([N+](=O)[O-])cc(C(F)(F)F)c(N)c1[N+](=O)[O-] | inactive | 60.9 µM (active) | – | –
Cn1ccnc1 | inactive | inactive | – | –
CC(CN=Cc1ccccc1O)N=Cc1ccccc1O (configuration not stated) | inactive | inactive | – | –
CN(C)Cc1cc(CN(C)C)c(O)c(CN(C)C)c1 | inactive | inactive | – | –
CC(C)(C(=O)c1cccnc1)c1cccnc1 | inactive | inactive | – | –
CN1CCN(c2cc3c(nn2)Oc2ccccc2N3C)CC1 | – | – | 4.41% [at 18.9 µM] | 1.04% [at 18.9 µM]
Nc1ccc(S(=O)(=O)Nc2ccc(Cl)nn2)cc1 | inactive | inactive | – | –
CN1CCN(c2c(F)cc3c(=O)c(C(=O)O)cn(CCF)c3c2F)CC1 | inactive | inactive | – | –
